Experimental data: PubChem BioAssay AID1159580 (chemical genetic matrix, 2015)
The campaign covered roughly 5,500 compounds. About 2,000 (36%) were called active. Roughly 18% stayed inconclusive and do not appear here. Cut-off read from the data, not from the text of the source: active = normalized growth mostly below about 0.91 (no sharp cut-off); inconclusive = no clear call, values can overlap the other calls; inactive = mostly above about 0.92. Some of the results follow.

Experiment: chemical genetic growth profiling, strain panel (AID 1159580);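 note: tested at 20 µM; growth read once vehicle control cultures reached saturation at 30 °C; 1 = growth at the plate median or of vehicle wells; lower values mean less growth of the strain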
Details: growth OD

Measured: normalized growth

Cc1cn([C@H]2C[C@H](N=[N+]=[N-])[C@@H](CO)O2)c(=O)[nH]c1=O
inactive: S. cerevisiae deletion strains, locus YJR066W, strain TOR1, hits give low values 0.932 | S. cerevisiae deletion strains, locus YKL009W, strain mrt4, hits give low values 0.995 | S. cerevisiae deletion strains, locus YKL068W, hits give low values 1.01 | S. cerevisiae deletion strains, locus YKL085W, strain MDH1 (second series), hits give low values 1.01 | S. cerevisiae deletion strains, locus YKL085W, strain MDH1, hits give low values 1.01 | S. cerevisiae deletion strains, locus YKL160W, strain elf1, hits give low values 0.975 | S. cerevisiae deletion strains, locus YKL190W, strain CNB1, hits give low values 1.01 | S. cerevisiae deletion strains, locus YKR001C, strain vps1, hits give low values 1.02 | S. cerevisiae deletion strains, locus YKR026C, strain gcn3, hits give low values 0.988 | S. cerevisiae deletion strains, locus YKR091W, strain srl3, hits give low values 0.999 | S. cerevisiae deletion strains, locus YLL001W, strain dnm1, hits give low values 0.978 | S. cerevisiae deletion strains, locus YLL026W, hits give low values 0.996 | S. cerevisiae deletion strains, locus YLL041C, strain sdh2, hits give low values 0.993 | S. cerevisiae deletion strains, locus YLR027C, strain aat2, hits give low values 0.99 | S. cerevisiae deletion strains, locus YLR039C, strain RIC1, hits give low values 0.989 | S. cerevisiae deletion strains, locus YLR058C, strain SHM2, hits give low values 1.01 | S. cerevisiae deletion strains, locus YLR102C, strain apc9, hits give low values 1.01 | S. cerevisiae deletion strains, locus YLR113W, strain HOG1, hits give low values 0.936 | S. cerevisiae deletion strains, locus YLR221C, strain rsa3, hits give low values 1.02 | S. cerevisiae deletion strains, locus YLR258W, strain gsy2, hits give low values 0.97 | S. cerevisiae deletion strains, locus YLR262C, strain YPT6 (second series), hits give low values 0.998 | S. cerevisiae deletion strains, locus YLR262C, strain YPT6, hits give low values 1.01 | S. cerevisiae deletion strains, locus YLR268W, strain sec22, hits give low values 1 | S. cerevisiae deletion strains, locus YLR320W, strain mms22, hits give low values 0.981 | S. cerevisiae deletion strains, locus YLR330W, strain CHS5, hits give low values 1 | S. cerevisiae deletion strains, locus YLR342W, strain FKS1 (second series), hits give low values 0.991 | S. cerevisiae deletion strains, locus YLR342W, strain FKS1, hits give low values 1.01 | S. cerevisiae deletion strains, locus YLR357W, strain rsc2, hits give low values 0.935 | S. cerevisiae deletion strains, locus YLR370C, strain arc18, hits give low values 0.98 | S. cerevisiae deletion strains, locus YLR371W, strain rom2, hits give low values 1.01 | S. cerevisiae deletion strains, locus YLR384C, strain iki3, hits give low values 1 | S. cerevisiae deletion strains, locus YLR418C, strain cdc73, hits give low values 1.04 | S. cerevisiae deletion strains, locus YML016C, strain PPZ1, hits give low values 1 | S. cerevisiae deletion strains, locus YML032C, strain rad52, hits give low values 1.01 | S. cerevisiae deletion strains, locus YML120C, strain ndi1, hits give low values 1.01 | S. cerevisiae deletion strains, locus YML124C, strain tub3, hits give low values 1.01 | S. cerevisiae deletion strains, locus YMR058W, strain fet3, hits give low values 1.02 | S. cerevisiae deletion strains, locus YMR078C, strain ctf18, hits give low values 1 | S. cerevisiae deletion strains, locus YMR125W, strain sto1, hits give low values 0.999 | S. cerevisiae deletion strains, locus YMR129W, hits give low values 0.99 | S. cerevisiae deletion strains, locus YMR205C, strain PFK2, hits give low values 0.975 | S. cerevisiae deletion strains, locus YMR223W, strain ubp8, hits give low values 1 | S. cerevisiae deletion strains, locus YMR231W, strain pep5, hits give low values 1 | S. cerevisiae deletion strains, locus YMR263W, strain SAP30, hits give low values 1.01 | S. cerevisiae deletion strains, locus YMR307W, strain GAS1, hits give low values 1.02 | S. cerevisiae deletion strains, locus YNL067W, strain RPL9B, hits give low values 1.02 | S. cerevisiae deletion strains, locus YNL071W, strain lat1, hits give low values 1.01 | S. cerevisiae deletion strains, locus YNL153C, strain GIM3, hits give low values 1 | S. cerevisiae deletion strains, locus YNL183C, strain NPR1, hits give low values 0.911 | S. cerevisiae deletion strains, locus YNL209W, strain ssb2, hits give low values 0.994 | S. cerevisiae deletion strains, locus YNL233W, strain BNI4, hits give low values 0.991 | S. cerevisiae deletion strains, locus YNL248C, strain rpa49, hits give low values 0.981 | S. cerevisiae deletion strains, locus YNL250W, strain rad50, hits give low values 1.02 | S. cerevisiae deletion strains, locus YNL271C, strain bni1, hits give low values 1.02 | S. cerevisiae deletion strains, locus YNL298W, strain CLA4, hits give low values 1.02 | S. cerevisiae deletion strains, locus YNL307C, strain MCK1, hits give low values 1.01 | S. cerevisiae deletion strains, locus YNL322C, strain KRE1 (second series), hits give low values 0.972 | S. cerevisiae deletion strains, locus YNL322C, strain KRE1, hits give low values 1 | S. cerevisiae deletion strains, locus YNR049C, strain mso1, hits give low values 0.996 | S. cerevisiae deletion strains, locus YNR052C, strain pop2, hits give low values 1.01 | S. cerevisiae deletion strains, locus YOL006C, strain TOP1, hits give low values 1 | S. cerevisiae deletion strains, locus YOL012C, strain htz1 1.05 | S. cerevisiae deletion strains, locus YOL147C, strain pex11, hits give low values 1.01 | S. cerevisiae deletion strains, locus YOR001W, strain rrp6, hits give low values 1.02 | S. cerevisiae deletion strains, locus YOR061W, strain CKA2, hits give low values 1.01 | S. cerevisiae deletion strains, locus YOR069W, strain VPS5, hits give low values 1.01 | S. cerevisiae deletion strains, locus YOR070C, strain gyp1, hits give low values 0.998 | S. cerevisiae deletion strains, locus YOR080W, strain dia2, hits give low values 0.999 | S. cerevisiae deletion strains, locus YOR083W, strain WHI5, hits give low values 0.946 | S. cerevisiae deletion strains, locus YOR106W, strain vam3, hits give low values 0.999 | S. cerevisiae deletion strains, locus YOR136W, strain idh2, hits give low values 1.02 | S. cerevisiae deletion strains, locus YOR144C, strain elg1, hits give low values 1.01 | S. cerevisiae deletion strains, locus YOR184W, strain ser1, hits give low values 1.01 | S. cerevisiae deletion strains, locus YOR231W, strain MKK1, hits give low values 0.982 | S. cerevisiae deletion strains, locus YOR265W, strain rbl2, hits give low values 1.01 | S. cerevisiae deletion strains, locus YOR270C, strain vph1, hits give low values 1.06 | S. cerevisiae deletion strains, locus YOR290C, strain snf2, hits give low values 0.993 | S. cerevisiae deletion strains, locus YOR316C, strain cot1, hits give low values 1.01 | S. cerevisiae deletion strains, locus YPL051W, strain arl3, hits give low values 0.985 | S. cerevisiae deletion strains, locus YPL055C, strain LGE1, hits give low values 1.03 | S. cerevisiae deletion strains, locus YPL078C, strain atp4, hits give low values 0.99 | S. cerevisiae deletion strains, locus YPL106C, strain sse1, hits give low values 0.94 | S. cerevisiae deletion strains, locus YPL240C, strain hsp82, hits give low values 0.994 | S. cerevisiae deletion strains, locus YPL241C, strain CIN2, hits give low values 1 | S. cerevisiae deletion strains, locus YPL256C, strain CLN2, hits give low values 0.942 | S. cerevisiae deletion strains, locus YPR119W, strain clb2, hits give low values 1.01 | S. cerevisiae deletion strains, locus YPR141C, strain kar3, hits give low values 1.01 | S. cerevisiae deletion strains, locus YPR163C, strain tif3, hits give low values 1.01 | S. cerevisiae deletion strains, locus YPR167C, strain met16, hits give low values 1.01 | S. cerevisiae deletion strains, strain wtn01, hits give low values 1.01 | S. cerevisiae strains, strain wild type, hits give low values 1
